Measurements from PubChem BioAssay (Tox21).
Results filed as inconclusive are left out. A number with no mark means an inactive call. The source made the active and inactive calls. Calls follow the shape of the dose curve; as a rule, active = well fitted inhibition curve with a large enough effect in the repeat runs; inconclusive = weak or mixed curves; inactive = flat fitted curve, though single readings scatter.

test: qHTS assay to identify small molecule HDAC inhibitors (AID 1259364); conditions: HCT-116 HDAC-Glo I/II luminescence, 2 h; series mostly up to 92.4 µM; activity change, negative = inhibition: at the top concentration; also: nearly all actives have a fitted effect of over 45% in size; as to activity change, negative = inhibition: top concentration of the series differs between compounds
Text: U.S. Tox21 Program National Center for Advancing Translational Sciences [NCATS] NIH Chemical Genomics Center [NCGC] U.S. Environmental Protection Agency [EPA] National Institutes of Environmental Health Sciences [NIEHS] National Toxicology Program [NTP] U.S. Food and Drug Administration [FDA] Tox21 Assay Overview: Histone deacetylases (HDACs) are a group of epigenetic enzymes that regulate gene expression by histone deacetylation. HDACs are capable of introducing epigenetic modifications and such aberrations contribute to the onset and progression of several human diseases, thus making HDACs a popular therapeutic target. For identifying endogenous class I/II HDAC inhibitors a homogenous, luminogenic HDAC I/II cell based assay was used to measure the relative activity of class I and II HDACs from cells. Wild type HCT-116 cells were used to screen Tox21 libraries for identifying class I/II HDAC inhibitors.
Tox21 Assay Protocol Summary: HCT-116 cells were dispensed at 1,500 per well in 5uL of culture medium into white solid bottom 1536-well plates (Greiner Bio-One, Monroe, NC) using a Multidrop Combi (Thermo Scientific, Waltham, MA) dispenser. The assay plates were incubated at 37 C and 5% CO2 for an overnight, and then 23nL of compounds dissolved in DMSO and positive control were transferred using a Pintool station (Wako, San Diego, CA). The assay plates were incubated at 37C and 5% CO2 for 2hr. After compound treatment, 4uL of HDAC-Glo reagent (Promega Corporation, Madison, WI) was added to each well of the assay plates using Flying Reagent Dispenser (FRD, Aurora Discovery, San Diego, CA) and incubated the assay plates at room temperature for 30min. The luminescence signal was quantified using a ViewLux plate reader (Perkin Elmer, Shelton, CT).
% is scaled to controls: 0 for no effect and ±100 for the full control effect; potency is read from the fitted curve at half-maximal effect.

Q: With CCCc1nc2c(C)cc(-c3nc4ccccc4n3C)cc2n1Cc1ccc(-c2ccccc2C(=O)O)cc1 as the molecule, how does the “activity change, negative = inhibition” value read?
A: Its value is -2.31% [at 42.5 µM].

Q: With CC(C)(C)C1(CCc2ccc(Cl)cc2)CO1 (stereo not given) as the molecule, how does the “activity change, negative = inhibition” value read?
A: Its value is 2.33%.

Q: Which “activity change, negative = inhibition” value does the source give for CC(=O)C(C)=O here?
A: The value was -0.168%.

Q: Which “activity change, negative = inhibition” value does the source give for O=c1[nH][nH]c(=O)c2cc([N+](=O)[O-])ccc12 here?
A: The value was 1.16%.

Q: Which “activity change, negative = inhibition” value does the source give for O=S(=O)(Cl)c1c(Cl)cccc1Cl here?
A: Its value is -1.69%.

Q: With CC(=O)OCC(C)C as the molecule, how does the “activity change, negative = inhibition” value read?
A: Its value is 4.65%.

Q: With CNc1c2c(nn1C)CCCC2 as the molecule, how does the “activity change, negative = inhibition” value read?
A: Its value is -3.31% [at 42.5 µM].

Q: For CC(C)CC(O)CC(C)C, which “activity change, negative = inhibition” value is on record?
A: Its value is -2.7%.

Q: With CC(C)(C(=O)c1cccnc1)c1cccnc1 as the molecule, how does the “activity change, negative = inhibition” value read?
A: Its value is 2.3% [at 42.5 µM].

Q: Which “activity change, negative = inhibition” value does the source give for O=C1[C@@H]2[C@H]3CC[C@H](C3)[C@@H]2C(=O)N1CCCCN1CCN(c2ncccn2)CC1 here?
A: The value was 1.2% [at 42.5 µM].

Q: For CN1CCCN(C(c2ccccc2)c2ccc(Cl)cc2)CC1 (stereo not given), which “activity change, negative = inhibition” value is on record?
A: The value was 0.625% [at 42.5 µM].

Q: For COc1cc(NCc2ccc3nc(N)nc(N)c3c2C)cc(OC)c1OC, which “activity change, negative = inhibition” value is on record?
A: The value was -1.48% [at 42.5 µM].

Q: For Cc1ccc2c(c1)CCCN2, which “activity change, negative = inhibition” value is on record?
A: Its value is 0.905%.

Q: With COc1ccc(-c2cc(C(F)F)nn2-c2ccc(S(N)(=O)=O)cc2)cc1F as the molecule, how does the “activity change, negative = inhibition” value read?
A: The value was -10.1% [at 42.5 µM].

Q: For CC(=O)C(=O)CC(C)C, which “activity change, negative = inhibition” value is on record?
A: The value was -4.65%.

Q: With CCCCCCOC(=O)CCCCC as the molecule, how does the “activity change, negative = inhibition” value read?
A: The value was -0.762%.

Q: For CC(C)COC(=O)COc1cc(Cl)c(Cl)cc1Cl, which “activity change, negative = inhibition” value is on record?
A: Its value is -2.2%.

Q: Which “activity change, negative = inhibition” value does the source give for C=Cc1ccc(OC(C)=O)cc1 here?
A: The value was 6.05%.

Q: For O=NN(CCCl)C(=O)NCCCl, which “activity change, negative = inhibition” value is on record?
A: Its value is -3.69% [at 42.5 µM].

Q: With CC(C)C(O)C(C)(C)CO (stereo not given) as the molecule, how does the “activity change, negative = inhibition” value read?
A: Its value is 2.31%.

Q: With C=CC(=O)O as the molecule, how does the “activity change, negative = inhibition” value read?
A: Its value is -1.38% [at 42.5 µM].

Q: For CCCCCCCCCCCCCCN(C)C, which activity change, negative = inhibition is on record?
A: Its activity change, negative = inhibition is 1.53% [at 19 µM].

Q: Which “activity change, negative = inhibition” value does the source give for Nc1c(Cl)cc(Cl)cc1[N+](=O)[O-] here?
A: Its value is 3.34%.

Q: Which “activity change, negative = inhibition” value does the source give for Cc1ccc(N(CC2=NCCN2)c2cccc(O)c2)cc1 here?
A: Its value is 2.49% [at 42.5 µM].

Q: Which “activity change, negative = inhibition” value does the source give for C=CC(=O)NC(C)C here?
A: The value was 15.6%.

Q: With O=C(O)/C=C/c1ccc(O)c(O)c1 as the molecule, how does the “activity change, negative = inhibition” value read?
A: The value was 0.189%.

Q: For Cc1c(C2(c3cc(Br)c(O)c(Br)c3C)OS(=O)(=O)c3ccccc32)cc(Br)c(O)c1Br, which Potency is on record?
A: Its Potency is 4.2 µM (active).

Q: Which “activity change, negative = inhibition” value does the source give for CN=C(N)NC(=O)Nc1c(C)cccc1C here?
A: The value was 6.35% [at 42.5 µM].

Q: Which “activity change, negative = inhibition” value does the source give for CC(CN(CCN(CC(C)OCCO)CC(C)OCCO)CC(C)OCCO)OCCO (stereo not given) here?
A: Its value is -2.21%.

Q: For CC1CCC(C(C)CS)CC1S (stereo not given), which “activity change, negative = inhibition” value is on record?
A: Its value is -2.24%.

Q: With Cc1c[nH]c2ccccc12 as the molecule, how does the “activity change, negative = inhibition” value read?
A: The value was 3.55% [at 42.5 µM].

Q: For CC(=O)N[C@@H](Cc1ccc(O)cc1)C(=O)O, which “activity change, negative = inhibition” value is on record?
A: Its value is 3.44% [at 42.5 µM].

Q: Which “activity change, negative = inhibition” value does the source give for CCCCCCCCCCCCCCCC(=O)OCC here?
A: Its value is -1.31%.

Q: With CC[C@H]1OC(=O)[C@H](C)[C@@H](O[C@H]2C[C@@](C)(OC)[C@@H](O)[C@H](C)O2)[C@H](C)[C@@H](O[C@@H]2O[C@H](C)C[C@H](N(C)C)[C@H]2O)[C@](C)(O)C[C@@H](C)CN(C)[C@H](C)[C@@H](O)[C@]1(C)O as the molecule, how does the “activity change, negative = inhibition” value read?
A: The value was 1.52% [at 42.5 µM].

Q: For CC(C)(C)C(O)/C=C/c1ccc2c(c1)OCO2 (stereo not given), which “activity change, negative = inhibition” value is on record?
A: Its value is -11.2% [at 42.5 µM].

Q: With CCCCC(CC)COS(=O)(=O)O (stereo not given) as the molecule, how does the “activity change, negative = inhibition” value read?
A: Its value is -0.461%.

Q: For Cc1ccc2c(c1[N+](=O)[O-])C(=O)c1ccccc1C2=O, which “activity change, negative = inhibition” value is on record?
A: The value was -22.7% [at 42.5 µM].

Q: Which “activity change, negative = inhibition” value does the source give for CC(C)C1CCC(C(=O)N[C@H](Cc2ccccc2)C(=O)O)CC1 (stereo not given in full) here?
A: Its value is -6.96% [at 42.5 µM].

Q: With N[C@@H](Cc1cc(I)c(O)c(I)c1)C(=O)O as the molecule, how does the “activity change, negative = inhibition” value read?
A: The value was -12.1% [at 42.5 µM].

Q: For O=C1OC(=O)c2c(Br)c(Br)c(Br)c(Br)c21, which “activity change, negative = inhibition” value is on record?
A: Its value is -0.0679%.
